In ChEMBL document CHEMBL1157539, “Thousands of chemical starting points for antimalarial lead identification” (Nature, 2010):

system: Plasmodium falciparum; experiment: GSK_TCMDC: Inhibition of Plasmodium falciparum Dd2 in whole red blood cells, using parasite LDH activity as an index of growth. Test compounds present at 2uM; assay type: functional

| SMILES | Inhibition [%] |
| --- | --- |
| O=C(Nc1ccc(-c2cccc(-c3nc4cc(C(F)(F)F)ccc4[nH]3)c2)cc1)Nc1ccc(Cl)c(Cl)c1 | 23 |
| O=C(O)C(F)(F)F.c1ccc(CNCc2cccc(-c3cccc(-c4nc5ccccc5[nH]4)c3)c2)cc1 | 38 |
| CCCCCOc1c(CCC)cc(Cc2cnc(N)nc2N)cc1CCC | 0 |

system: HepG2; experiment: GSK_TCMDC: Percent inhibition of human HepG2 cell line. Test compounds present at 10uM.; assay type: functional

| SMILES | Inhibition [%] |
| --- | --- |
| O=C(Nc1ccc(S(=O)(=O)N2CCCCC2)cc1)c1cc(-c2ccccc2O)n[nH]1 | 13 |
| COc1ccc(CNCc2ccsc2)cc1-c1ccc(OC)c(S(=O)(=O)NCCN2CCCC2)c1.O=C(O)C(F)(F)F | 18 |
| Cn1nc(C(F)(F)F)c(-c2ccc(Br)cc2)c1NC(=O)Cc1ccccc1F | 6 |
| NC1CCCN(Cc2ccc(-c3ccc(-c4nc5cc(F)ccc5[nH]4)s3)cc2)C1.O=C(O)C(F)(F)F (centres undefined) | 40 |
| C=CC[C@H](NC(=O)c1ccc(NS(=O)(=O)c2ccc3nc(N)[nH]c(=O)c3c2)cc1)C(=O)OCCCC | 61 |
| NC1CCN(Cc2cccc(-c3ccc(-c4nc5ccccc5[nH]4)cc3)c2)C1.O=C(O)C(F)(F)F (centres undefined) | 24 |
| COc1ccc(C2CC(c3cccs3)=NN2C(=O)c2ccccc2)cc1OC (centres undefined) | 5 |
| CN1CCC(NCc2ccc(-c3cccc(S(=O)(=O)NCc4ccccc4)c3)cc2)CC1.O=C(O)C(F)(F)F | 72 |
| Cc1nnsc1C(=O)Nc1cccc(-c2ccc(-c3nc4ccccc4[nH]3)cc2)c1 | 48 |
| CN(C)C(=O)CC(=O)NCc1cccc(Cl)c1 | 4 |
| COc1cc(-c2nc(-c3ccccc3)c(-c3ccccc3)[nH]2)cc(OC)c1O | 5 |
